In PubChem BioAssay AID430 (Sanford-Burnham Center for Chemical Genomics, 2006):
Among all 63,000 compounds or so, about 1,100 (1.7%) were called active. Rule as the data show it: active = cytotoxicity above about 50%; inactive = the rest. Shown is part of a subset that was picked to be rich in actives. Entries with a potency or affinity are not part of this list.

test: HPDE-C7 pancreatic duct cell viability loss – fluorescence, HTS (AID 430); details: HPDE-C7 pancreatic duct cells viability, at 10 µM, active compounds read high;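 also: cells exposed to compound for 48 hours before viability readout; 0% = vehicle and 100% = reference cytotoxic drug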

| SMILES | cytotoxicity |
| --- | --- |
| O=C1CCCC2=C1C(c1cccc(Br)c1)n1nc(-c3ccco3)nc1N2 (configuration not stated) | -0.5% (inactive) |
| CC(C)(C)c1[nH]nc2c1C(c1cccnc1)C(C#N)=C(N)O2 (configuration not stated) | -9.6% (inactive) |
| CNc1oc(Cc2cccc3ccccc23)nc1C#N | 3.8% (inactive) |
| O=C(Nc1ccccc1N1CCCC1)c1ccc(Br)o1 | 1.2% (inactive) |
| O=C(NCc1cccnc1)C1CC(=O)N(c2ccc(Cl)cc2)C1 (configuration not stated) | -7% (inactive) |
| COc1cc(C(=O)Nc2nc3ccccc3[nH]2)cc(OC)c1OC | -19.5% (inactive) |
| CCn1nc(NC(=O)c2ccncc2)c2cc3ccc(C)cc3nc21 | -0.2% (inactive) |
| COc1ccc(CN2C(=O)CCC2(C)C(=O)NC2CCCCC2)c(OC)c1 (configuration not stated) | -3.1% (inactive) |
| CCCc1cc(-c2[nH]ncc2-c2ccc(C(=O)OCC)o2)c(O)cc1O | 4.4% (inactive) |
| Cc1ccc(C2NC(=O)c3ccccc3N2)s1 (configuration not stated) | 55.9% (active) |
| Cc1cnc(NC(=O)CSc2ncc(-c3ccccc3)n2Cc2ccco2)s1 | -1% (inactive) |
| Cc1cc(C)nc(SCc2nnc(SCc3ccccc3Cl)o2)n1 | -4.7% (inactive) |
| CCCOc1ccc(C(=O)NCc2cccnc2)cc1 | -13.2% (inactive) |
| O=C(Nc1ccc(CN2CCCCC2)cc1)c1ccc(Br)o1 | -14.9% (inactive) |
| CCOC(=O)c1ccc(-n2[nH]c(-c3ccccc3)cc2=O)cc1 | 66.3% (active) |
| Cn1cc(/C=N/n2cnc3scc(-c4ccccc4)c3c2=O)c2ccccc21 | 68.4% (active) |
| COc1ccc(-c2oc3ncn4nc(Cc5ccccc5)nc4c3c2-c2ccc(OC)cc2)cc1 | 62.3% (active) |
| CN(C)S(=O)(=O)c1ccc(-c2ccccc2)cc1 | -2.3% (inactive) |
| COc1ccccc1N1CCN(C(=O)N2CCOCC2)CC1 | -6.9% (inactive) |
| Cc1ccc(F)cc1NC(=O)c1cccc(N(C)C)c1 | -10.6% (inactive) |
| Cc1cccc(OCc2nnc(SCC(=O)N(C(C)C)C(C)C)n2Cc2ccco2)c1C | -16% (inactive) |

| SMILES | cytotoxicity |
| --- | --- |
| CCc1n[nH]c2c1/C(=N\O)CC(c1ccccc1)C2 (configuration not stated) | -1.4% (inactive) |
| C/C(=C\c1ccco1)C1C(C#N)=C(N)OC2=C1C(=O)CC(C)(C)C2 (configuration not stated) | -2% (inactive) |
| CN(C)Cc1c(O)ccc2occ(C(=O)c3ccccc3)c12 | 6.4% (inactive) |
| c1nc(NCCN2CCOCC2)c2sc3nc(N4CCOCC4)c4c(c3c2n1)CCC4 | 16.6% (inactive) |
| CCOc1ccc(-n2cc(C(=O)N3CCN(C)CC3)c3cc(OC)c(OC)cc3c2=O)cc1 | -7.2% (inactive) |
| COc1ccc(C(=O)N2CCN(C(=O)c3cc(OC)c(OC)c(OC)c3)CC2)cc1 | 5.9% (inactive) |
| Cn1c(-c2nonc2NC(=O)c2ccc(C(C)(C)C)cc2)nc2ccccc21 | -0.1% (inactive) |
| CC1(C)Cc2c(sc3c2c(=N)n(Cc2ccco2)c(=O)n3Cc2ccc(F)cc2)CO1 | 5.6% (inactive) |
| COC(=O)c1ccc(C)c(NC(=O)CN(c2ccc3c(c2)OCO3)S(C)(=O)=O)c1 | -6.6% (inactive) |
| COc1ccc(-c2nnc(NC(=O)c3ccc(S(=O)(=O)N4CCc5ccccc5C4)cc3)o2)cc1 | 40.7% (inactive) |
| O=C(Nc1ccccn1)c1cccnc1 | 0.9% (inactive) |
| Cc1ccccc1C(=O)Nc1nnc(-c2ccc(F)cc2)o1 | 18.7% (inactive) |
| COc1cc(C2=NOC(C(=O)NCc3ccco3)C2)cc(OC)c1OC (configuration not stated) | 32.6% (inactive) |
| CN(C)C(=O)N1CCC(C(=O)NCc2ccc(F)cc2)CC1 | -10.1% (inactive) |
| CCOc1ccc(-c2n[nH]c(C)c2-c2ccccc2OC)c(O)c1 | -12.5% (inactive) |
| O=C(Nc1ccc(N2CCOCC2)c(Cl)c1)c1c(F)c(F)c(F)c(F)c1F | 54.5% (active) |
| COc1ccc(-c2cnc(SCC(=O)Nc3cc(C)on3)n2Cc2ccco2)cc1 | -8.9% (inactive) |
| N#CC1=C(N)NC(SCc2ccccc2)=C(C#N)C12CCCCC2 | 72.2% (active) |
| Cn1c(=O)cc(SCC(=O)NCc2ccco2)c2ccccc21 | -4.4% (inactive) |
| N#CCCN(Cc1cccnc1)C(=O)c1ccc(S(=O)(=O)N2CCOCC2)cc1 | -11% (inactive) |
| COc1ccc(Nc2nc(N3CCCC3)c3ccccc3n2)cc1 | 27.2% (inactive) |

| SMILES | cytotoxicity |
| --- | --- |
| Nc1c(S(=O)(=O)c2cccs2)c2nc3ccccc3nc2n1/N=C/c1cccc(O)c1 | 64.6% (active) |
| Cc1csc2ncc(C(=O)Nc3ccccc3Cl)c(=O)n12 | -6.7% (inactive) |
| Cn1c(=O)c(NCCO)c2c3c(cccc31)C(=O)c1ccccc1-2 | -8.4% (inactive) |
| O=C(Nc1ccc(Cl)cn1)c1cccc(F)c1 | 53.4% (active) |
| CN(C)CCCNc1ncnc2c1cnn2-c1ccccc1 | -5.5% (inactive) |
| COc1cccc(C2C(C#N)=C(N)OC3=C2C(=O)CCC3)c1OC(=O)c1ccco1 (configuration not stated) | -11.1% (inactive) |
| Cc1nn(CCO)c2c1C(=O)CCC2 | -9.1% (inactive) |
| CCOC(=O)c1c(C2COc3ccccc3O2)csc1N (configuration not stated) | -2.8% (inactive) |
| Cc1cc(C)cc(NC(=O)c2nnn(Cc3cc(C)ccc3C)c2N)c1 | 58.9% (active) |
| CN(C)C(=O)c1nc(C#N)c(N(C)C)o1 | 8.3% (inactive) |
| O=S(=O)(CCN1CCN(C(c2ccccc2)c2ccccc2)CC1)C(F)(F)F | -0.3% (inactive) |
| Cc1cc(C)n(-c2nnc(C)n2/N=C/c2ccccc2OCc2ccccc2Cl)n1 | 34.5% (inactive) |
| O=C(N1CCOCC1)N1CCN(Cc2ccccc2)CC1 | 4.1% (inactive) |
| c1ccc(Nc2nc(N3CCCCC3)nc(N3CCNCC3)n2)cc1 | 71.8% (active) |
| Cc1ccc(N2C(=O)C(Cl)=C(Nc3c(C)n(C)n(-c4ccccc4)c3=O)C2=O)cc1 | -0.2% (inactive) |
| CSc1cccc(NC(=O)CN(C2CCCCC2)S(C)(=O)=O)c1 | -17.9% (inactive) |
| Cc1ccccc1Cn1ccc(NC(=O)c2cc3nc(-c4ccco4)cc(C(F)(F)F)n3n2)n1 | 53% (active) |
| Cc1ccc(S(=O)(=O)NC(=O)Nn2c(C)nnc2C)cc1 | -7.7% (inactive) |
| COc1ccc(-c2nnc3sc(-c4cccs4)nn23)cc1OC | 20.2% (inactive) |
| O=C(Oc1cccc(Oc2ccccc2)c1)N1CCOCC1 | -6.3% (inactive) |
